The values that follow come from PubChem BioAssay AID1224897 (Sanford-Burnham Center for Chemical Genomics, 2016).

This is one part of the list. Calls of active or inactive are those of the source. The rule behind the calls is not given here.

This test has as its target Hepatocyte nuclear factor 4-alpha (Homo sapiens) (UniProt P41235). Description: HNF4-alpha DNA association modulation retest – biochemical, fluorescence polarization, FITC-DNA, confirmation (AID 1224897). The conditions noted are these: HNF4A-FITC DNA binding, 1 h, at 12.5 µM, stronger effect = higher value. A general note: In fluorescence polarisation assays a small probe gives low polarisation when free and higher when bound to something large.

Hepatocyte nuclear factor 4-alpha (Homo sapiens), sequence (P41235 whole entry, looked up): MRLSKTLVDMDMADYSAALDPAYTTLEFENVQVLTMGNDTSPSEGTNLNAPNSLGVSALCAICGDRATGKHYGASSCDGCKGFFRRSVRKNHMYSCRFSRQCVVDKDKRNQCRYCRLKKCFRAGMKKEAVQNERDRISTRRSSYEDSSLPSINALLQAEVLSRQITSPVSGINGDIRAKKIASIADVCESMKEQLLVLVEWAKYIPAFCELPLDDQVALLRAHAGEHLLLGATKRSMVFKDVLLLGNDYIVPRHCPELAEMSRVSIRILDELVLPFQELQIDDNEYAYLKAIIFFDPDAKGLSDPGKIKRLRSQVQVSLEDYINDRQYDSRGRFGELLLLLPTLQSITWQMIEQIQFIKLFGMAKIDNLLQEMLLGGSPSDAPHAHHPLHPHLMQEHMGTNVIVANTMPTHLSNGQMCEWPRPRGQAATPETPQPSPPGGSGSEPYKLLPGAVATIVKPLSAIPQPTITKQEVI

For `COc1ccccc1N=Nc1c(O)[nH]c(=S)[nH]c1=O`, the activity change was 112% (active).
